# Experimental data from PubChem BioAssay (EPA / NIEHS).
# Results filed as inconclusive are left out. Active and inactive are the calls of the source. How the source made its calls: active means hit-call score of the fitted dose curve at least 0.9, where 1 is the maximum; inconclusive means response in the unintended direction; inactive means score below 0.9.
# Molecular target: human Protein Tyrosine Phosphatase Non-receptor Type 6 (PTPN6), PTPN6 (gene 5777) (UniProt P29350)
# Assay: NVS_ENZ_hPTPN6: NovaScreen (NVS) Enzymatic Assay for human Protein Tyrosine Phosphatase Non-receptor Type 6 (PTPN6) (AID 2283210)
# Description: NVS_ENZ_hPTPN6 is a biochemical, single-readout assay that uses extracted gene-proteins from SF9 in a cell-free assay. Measurements were taken 1.33 hours after chemical dosing in a 384-well plate.NVS_ENZ_hPTPN6 is one of one assay component(s) measured or calculated from the NVS_ENZ_hPTPN6 assay. It is designed to make measurements of enzyme activity, a form of enzyme reporter, as detected with fluorescence intensity signals by Fluorescence and electrophoretic mobility shift technology.Data from the assay component NVS_ENZ_hPTPN6 was analyzed into 1 assay endpoint. This assay endpoint, NVS_ENZ_hPTPN6, was analyzed in the positive analysis fitting direction relative to DMSO as the negative control and baseline of activity. Using a type of enzyme reporter, loss-of-signal activity can be used to understand changes in the enzymatic activity as they relate to the gene PTPN6. Furthermore, this assay endpoint can be referred to as a primary readout, because this assay has produced multiple assay endpoints where this one serves a enzymatic activity function. To generalize the intended target to other relatable targets, this assay endpoint is annotated to the phosphatase intended target family, where the subfamily is non-receptor tyrosine phosphatase.
# Binding assays used specific radioligands (tritiated, iodinated) with non-radioactive competitive displacement ligands in agonist or antagonist protocols (as indicated) and various reference compounds and inhibitors to titrate specific binding to receptors and transporters. Most enzyme assays (CYPs, kinases, phosphatases, proteases, HDACs) used recombinant protein and specific substrates (fluorescence mostly, some colorimetric and radioactive) and inhibitors, followed by a biochemical separation of substrate and product. All assays for the biochemical HTS were initially run in duplicate at a single concentration (10 uM for CYP450 assays and 25 uM for all others). […] Each assay was run with positive and negative controls, and concurrent controls on every plate. The follow-up (secondary) screen tested active chemical-pairs in concentration series, as well as a few additional assays not tested in the primary screen, some selected negative inactives, and several cases re-run in the concentration series for confirmatory purposes.
# Chain of human Protein Tyrosine Phosphatase Non-receptor Type 6 (PTPN6), PTPN6 (gene 5777) (P29350 whole entry, looked up): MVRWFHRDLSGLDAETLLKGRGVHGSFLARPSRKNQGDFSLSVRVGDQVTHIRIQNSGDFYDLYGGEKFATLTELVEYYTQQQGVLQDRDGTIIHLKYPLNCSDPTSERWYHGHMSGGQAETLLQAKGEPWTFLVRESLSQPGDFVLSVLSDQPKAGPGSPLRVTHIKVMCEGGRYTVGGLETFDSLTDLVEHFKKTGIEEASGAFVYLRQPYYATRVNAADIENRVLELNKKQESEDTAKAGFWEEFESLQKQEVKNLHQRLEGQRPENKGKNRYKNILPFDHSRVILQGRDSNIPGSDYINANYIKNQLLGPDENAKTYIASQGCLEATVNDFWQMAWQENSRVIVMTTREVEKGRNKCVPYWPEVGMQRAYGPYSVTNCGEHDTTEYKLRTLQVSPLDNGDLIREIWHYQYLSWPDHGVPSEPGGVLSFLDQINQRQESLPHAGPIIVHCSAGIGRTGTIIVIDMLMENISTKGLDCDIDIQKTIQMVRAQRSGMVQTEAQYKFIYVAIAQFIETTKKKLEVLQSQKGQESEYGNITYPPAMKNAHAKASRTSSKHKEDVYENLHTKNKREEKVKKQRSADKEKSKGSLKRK
SMILES,AC50,outcome
Nc1ccc(Oc2ccc(N)cc2)cc1,17 µM (active),
c1ccc2c(c1)oc1ccccc12,,inactive
Clc1ccc(C(c2ccc(Cl)cc2)C(Cl)(Cl)Cl)cc1,,inactive
C[N+](C)(C)CC1CO1 (stereo not given),,inactive
CC(C)(C)OOC(C)(C)CCC(C)(C)OOC(C)(C)C,39 µM (active),
OCCCBr,,inactive
O=C1CCCO1,,inactive
Clc1ccc(C(c2ccc(Cl)cc2)C(Cl)Cl)cc1,,inactive
c1ccc(C2CO2)cc1 (stereo not given),,inactive
CCC(C)c1ccc(O)cc1 (stereo not given),,inactive
O=P(OCCCl)(OCCCl)OCCCl,,inactive
O=[N+]([O-])c1ccc(Oc2ccc(Cl)cc2Cl)cc1,,inactive
CC(C)(C)OOC(=O)c1ccccc1,,inactive
CC(C)(OOC(C)(C)c1ccccc1)c1ccccc1,,inactive
CN(C)[C@@H]1C(=O)C(C(N)=O)=C(O)[C@@]2(O)C(=O)C3=C(O)c4c(O)cccc4[C@@](C)(O)[C@H]3C[C@@H]12,25 µM (active),
